Giardia killer: Small Molecules that selectively kill Giardia lamblia: qHTS; AID 540267, 2011; activity change, % at 7.66 µM, hits read low; Giardia lamblia trophozoite viability; 340,000 compounds, 0.15% hits; in the data active = activity change below about -80%; inconclusive = between about -30% and that limit;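 note: parasites exposed to compound for two days anaerobically before the ATP read; % is set by controls: 0 for no effect and ±100 for the full control effect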
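Giardia lamblia trophozoites (100 cells/well) were incubated with compounds for 48 h at 37 deg C under anaerobic conditions. Viability was read as ATP content by one-step luminescence after 15-30 min at room temperature.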
TrxR1 substrate: qHTS Assay for Substrates of Mammalian Selenoprotein Thioredoxin Reductase 1 (TrxR1): qHTS; 390,000 compounds, 0.01% hits; purified TrxR1 substrate turnover, NADPH consumption readout; Thioredoxin reductase 1, cytoplasmic (Rattus norvegicus), O89049; Potency, µM (series often up to 114 µM), without a hit: at the top dose activity change, negative = substrate turnover; note: potency is the fitted concentration of half-maximal effect; % is set by controls: 0 for no effect and ±100 for the full control effect; nearly all actives have a fitted effect of over 50% in size
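Rat TrxR1, dispensed at 90 nM, was prereduced with 400 uM NADPH (final) for 5 min at ~22 deg C, then incubated with compound 15 min before 400 uM selenite. A first-read NADPH fluorescence drop versus no-compound background flagged substrates.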
BRCA1 expr up: qHTS Assay to Identify Small Molecule Activators of BRCA1 Expression; MCF7-BRCA1-FFLuc reporter, luminescence, 48 h; response scale: scaled: vehicle 0%, 10 µM genistein 100%; AID 624202, 2012; 380,000 compounds, 1.1% hits; Potency, µM (doses to about 46.1 µM), without a hit: top-dose activation, most hits filed as activators; note: potency is the fitted concentration of half-maximal effect; nearly all actives have a fitted effect of over 80% in size
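Reporter cells (MCF7, BRCA1 promoter-firefly luciferase) received library compounds across a concentration series for 48 h. End-point luminescence was measured and concentration-effect curves derived after normalization.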
rTrxR1 inhibitor: qHTS Assay for Inhibitors of Mammalian Selenoprotein Thioredoxin Reductase 1 (TrxR1): qHTS. 390,000 compounds, 1% hits. Thioredoxin reductase 1, cytoplasmic (Rattus norvegicus), O89049. recombinant rTrxR1, NADPH fluorescence consumption, selenite substrate. Potency, µM (titrated, usually from 114 µM), inactives show at the top dose activity change, negative = inhibition, hits mostly inhibitors; note: potency is the fitted concentration of half-maximal effect; % is set by controls: 0 for no effect and ±100 for the full control effect; nearly all actives have a fitted effect of over 65% in size
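Rat TrxR1 (90 nM in the dispensed reagent) was pre-reduced with 400 uM NADPH for 5 min at room temperature, then incubated with compound for 15 min. After 400 uM selenite was added, NADPH fluorescence (Ex 340/Em 450 nm) was followed for 8 min.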
mIDH1 inhibitor: qHTS for Inhibitors of mutant isocitrate dehydrogenase 1 (IDH1): qHTS; IDH1-R132H enzyme, NADPH consumption, diaphorase/resazurin fluorescence; Potency, µM (titrated, usually from 76.6 µM), for the others: top-dose activity change, negative = inhibition, actives largely listed as inhibitors; 390,000 compounds, 0.093% hits; AID 602179, 2012; note: potency is the fitted concentration of half-maximal effect; % is set by controls: 0 for no effect and ±100 for the full control effect; nearly all actives have a fitted effect of over 65% in size
Target sequence (O75874 whole entry R132H, stated change not applied): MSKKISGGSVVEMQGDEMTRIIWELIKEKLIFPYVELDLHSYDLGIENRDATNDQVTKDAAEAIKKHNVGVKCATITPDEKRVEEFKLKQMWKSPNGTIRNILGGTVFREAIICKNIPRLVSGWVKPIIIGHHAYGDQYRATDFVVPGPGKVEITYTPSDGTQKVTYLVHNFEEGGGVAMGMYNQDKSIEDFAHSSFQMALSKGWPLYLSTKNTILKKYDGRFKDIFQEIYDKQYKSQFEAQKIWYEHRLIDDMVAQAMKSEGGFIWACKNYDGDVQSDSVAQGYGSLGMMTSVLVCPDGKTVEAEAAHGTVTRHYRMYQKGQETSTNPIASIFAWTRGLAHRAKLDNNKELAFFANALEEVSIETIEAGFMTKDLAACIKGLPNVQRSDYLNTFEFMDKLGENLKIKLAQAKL
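IDH1-R132H (0.5 ug/mL dispensed) in pH 7.5 Tris buffer was preincubated 30 min with compound, then given a substrate mix of 0.016 mM NADPH and 2 mM alpha-KG for 80 min at room temperature; remaining NADPH was read by diaphorase/resazurin fluorescence.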
IL2 activator: qHTS of IL-2 Activators. activation, % (series mostly up to about 46 µM). 360,000 compounds, 0.065% hits. IL-2 activation reporter assay, cell-based qHTS; stimulated with anti-CD3/CD4/CD28 beads; in transgenic mouse T cells. AID 652025, 2013; in the data active = activation above about 50%; inconclusive = mostly about 30% to 49%; note: 0% is about no effect
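Unstimulated transgenic mouse T cells, 750 per well, received compound and, after 60 minutes, anti-CD3/anti-CD4 bead plus anti-CD28 stimulation. EGFP and DsRed were quantified after 18 hours.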
* = called active by the depositor; [ ] = dose if it differs, or a comment. Hits are enriched below; roughly 2.2% of the tested compounds scored in any of these assays. Unless noted, calls come from the whole dose curve; as a rule, active = well fitted curve in the direction sought with a large enough effect; inconclusive = small, poorly fitted or top-dose-only effect, or another doubt; inactive = no such curve, though single readings can be large; an effect the other way counts as inactive or inconclusive.

`CCCC(=O)NC(Oc1ccccc1Cl)C(Cl)(Cl)Cl` (stereo not given) gave Giardia killer 9.8, TrxR1 substrate 4.1%, BRCA1 expr up 3.6%, rTrxR1 inhibitor 15.8µM*, mIDH1 inhibitor 4.1% and IL2 activator -0.8.
`O=C1C(Cl)=CC(=Nc2ccc(O)cc2)C=C1Cl` gave Giardia killer 14.3, TrxR1 substrate -2.9%, BRCA1 expr up -25.1%, rTrxR1 inhibitor 1.58µM*, mIDH1 inhibitor 2.2% and IL2 activator -0.4.
Screening C/C(=N\OC(=O)NC(C)C)c1sc(-c2ccccc2)nc1C returned Giardia killer 29.4, TrxR1 substrate -7.4%, BRCA1 expr up 5.62µM*, rTrxR1 inhibitor 4.8%[57.1 µM], mIDH1 inhibitor 1.3% and IL2 activator -1.4.
CN1C(=O)C(=Cc2ccc(N3CCCCCC3)cc2)C(=O)N(C)C1=O was read as Giardia killer -15.4, TrxR1 substrate -16.9%[57.1 µM], BRCA1 expr up 0.0%, rTrxR1 inhibitor -42.8%, mIDH1 inhibitor 0.7% and IL2 activator -0.5.
`COc1ccc(/C=C/C=C2C(=O)NC(=S)NC2=O)cc1` gave Giardia killer 18.2, TrxR1 substrate -5.5%, BRCA1 expr up -42.3%, rTrxR1 inhibitor 7.08µM*, mIDH1 inhibitor inconclusive and IL2 activator 0.9.
`O=C1NC(=O)C(=Cc2ccc(N3CCN(C(=O)c4ccccc4)CC3)c([N+](=O)[O-])c2)C(=O)N1` gave Giardia killer -13.9, TrxR1 substrate -9.4%, BRCA1 expr up -10.4%, rTrxR1 inhibitor 10µM*, mIDH1 inhibitor 3.4% and IL2 activator 0.2.
Screening COc1ccc(N2C(=O)NC(=O)/C(=C\c3cn(C)c4ccccc34)C2=O)cc1 returned Giardia killer 0.6, TrxR1 substrate -8.5%, BRCA1 expr up -16.5%, rTrxR1 inhibitor inconclusive, mIDH1 inhibitor 21.0% and IL2 activator 2.4.
Screening COC(=O)Cn1cc(/C=C2\C(=O)NC(=O)N(c3ccc(OC)cc3)C2=O)c2ccccc21 returned Giardia killer -5.8, TrxR1 substrate 27.2%[57.1 µM], BRCA1 expr up 0.3%, rTrxR1 inhibitor -16.3%[57.1 µM], mIDH1 inhibitor 10.0% and IL2 activator 92.4*.
Screening NCCc1cc(O)c(O)cc1O returned Giardia killer -4.1, TrxR1 substrate -8.5%, BRCA1 expr up 20.3%, rTrxR1 inhibitor 56.2µM*, mIDH1 inhibitor 15.7% and IL2 activator 0.0.
`CN1C(=O)C(=Cc2cccnc2)C(=O)N(C)C1=O` gave Giardia killer -10.1, TrxR1 substrate 6.9%, BRCA1 expr up -16.6%, rTrxR1 inhibitor 22.4µM*, mIDH1 inhibitor 3.2% and IL2 activator 0.5.
Cc1ccc(-n2c(-c3nn(C)c(C)c3Cl)n[nH]c2=S)cc1 was read as Giardia killer 16.7, TrxR1 substrate -10.7%, BRCA1 expr up 2.1%, rTrxR1 inhibitor 39.8µM*, mIDH1 inhibitor 3.0% and IL2 activator 0.2.
Screening COc1ccc(C=C2C(=O)NC(=S)NC2=O)cc1OC returned Giardia killer 5.8, TrxR1 substrate -3.5%, BRCA1 expr up -5.0%, rTrxR1 inhibitor 7.08µM*, mIDH1 inhibitor -4.3% and IL2 activator 0.9.
O=C(CNC(=O)c1cccc(S(=O)(=O)N2CCc3ccccc32)c1)Nc1ccccc1Br was read as Giardia killer -1.5, TrxR1 substrate -10.9%, BRCA1 expr up -4.6%, rTrxR1 inhibitor inconclusive, mIDH1 inhibitor 7.7% and IL2 activator -3.2.
For CC(C)CC1C(=O)N2CCC[C@H]2[C@]2(O)O[C@](NC(=O)[C@@H]3C=C4c5cccc6[nH]c(Br)c(c56)C[C@H]4N(C)C3)(C(C)C)C(=O)N12 (stereo not given in full) the results were Giardia killer -0.7, TrxR1 substrate -3.6%, BRCA1 expr up 0.0% and rTrxR1 inhibitor 12.7%.
Screening NCC#Cc1ccccc1 returned rTrxR1 inhibitor 1.9%.

Source: PubChem (National Center for Advancing Translational Sciences (NCATS))
